# According to PubChem BioAssay (NCI):
# The panel holds about 83,000 compounds, 20% with a hit somewhere; the sample as a whole holds those more often.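 Single-concentration screen, 48 h exposure, 96-well plates. Endpoint: percent growth. Below 10 = active.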 Unmarked numbers belong to inactive results. Calls of active or inactive are those of the source.
# Tested on: HL-60(TB) leukemia
# Test: NCI-60 one-dose screen, 48 h (100 = growth as untreated, 0 = no growth, -100 = all killed)
# Conditions: 10 µM unless noted
row,Structure (SMILES),growth
1,Cc1ccc(NC(=O)/C=C/c2ccccc2)c(C(N)=O)c1,-25.5% (active)
2,CC(C)c1ccc(C(=O)Nc2sc3c(c2C#N)CCC(=O)C3)cc1,-16.7% (active)
3,CC(=O)OC1CCC2(C)C(CCC3C4CC=C(C(C)=O)C4(C)OC(=O)CC32)C1 (stereo not given),-39.8% (active)
4,Cc1nc2sc(C(=O)Nc3cccc4ccccc34)c(N)c2cc1C(=O)/C=C/c1ccccc1,4.48% (active)
5,Cc1nc(C)c(C)nc1C,73.9%
6,Cn1cnc([N+](=O)[O-])c1Sc1nnc(-c2ccccc2)c(-c2ccccc2)n1,104%
7,Cc1cccc(NC(=O)Cn2cc(CN3CCN(c4ccnc5cc(Cl)ccc45)CC3)nn2)c1,89.1%
8,CC(C)CCNCC(O)Cn1c2ccccc2c2ccccc21 (stereo not given),-14.8% (active)
9,CCn1cc2c(cc1=O)-c1nc3ccccc3c3ccnc(c13)C2=O,93.9%
10,COc1ccc(/C(C#N)=C/c2cc(OC)c(OC)c(OC)c2)cc1,14.8%
11,NC(=S)Nc1ccc2c(c1)Cc1ccccc1-2,77.4%
12,C[n+]1c(/C=C/c2c(O)ccc3ccccc23)ccc2ccccc21,17.9%
13,O=C(CCOCCNC(=O)COc1ccc2c(c1)OCC(c1ccc(F)cc1)C2=O)NCCCC(O)(P(=O)(O)O)P(=O)(O)O (stereo not given),104%
14,O=C(Nc1ccc2c(O)cc(S(=O)(=O)O)cc2c1)c1ccc([N+](=O)[O-])cc1,75.3%
15,Clc1ccc2c(N3CCN(c4ccnc(NC5CCCCC5)n4)CC3)ccnc2c1,-13.8% (active)
16,O=C(NNc1ccc(-c2ccccc2)nn1)c1ccc(F)cc1,96.7%
17,Cc1cc(-c2ccccc2)nc2ccccc12,90.8%
18,O=C(/C=C/c1ccccc1)c1ccc(O)c(CN2CCN(c3cc4c(cc3F)c(=O)c(C(=O)O)cn4C3CC3)CC2)c1,-6% (active)
19,Cc1ccc(-c2nc(/C=N/Nc3cc(C)nc4ccc(Br)cc34)c(C)o2)cc1,-37.4% (active)
20,COc1ccc2nc(C)cc(Sc3nc4ccccc4s3)c2c1,6.64% (active)

row,Structure (SMILES),growth
1,Nc1ncn([C@@H]2O[C@H](CO)[C@@H](O)C2(F)F)c(=O)n1,25.2%
2,NC(=O)NC(=O)c1ccc(Cl)cc1,95%
3,CCN(CC)Cc1cc(C=C2C(=O)NC(=S)NC2=O)cc(OC)c1O,106%
4,CC(=O)Nc1cscc1NC(C)=O,96.7%
5,Cc1ncc(C#N)c(N)n1,109%
6,O=C(CCN1C(=O)/C(=C/c2ccc(Cl)cc2)SC1=S)NCCCN1CCOCC1,98.9%
7,N#Cc1c(NC(=O)c2cccs2)[n+]([O-])c2cc(C(F)(F)F)ccc2[n+]1[O-],89%
8,COc1cc2c(cc1OCCCCCCN1CCN(CC(=O)Nc3ccc(Cl)cc3C(=O)c3ccccc3Cl)CC1)N=CC1CCCN1C2=O (stereo not given),-85.8% (active)
9,Oc1ccc(-c2[nH]c3ccccc3c2-c2nc3ccccc3o2)cc1,80.8%
10,O=C(/C=C/c1ccc(Cl)cc1)c1ccc(Nc2ccnc3cc(Cl)ccc23)cc1,23.2%
11,CCC1CCc2nc3sc(C(=O)Nc4ccccc4F)c(N)c3cc2C1 (stereo not given),21.5%
12,COc1ccc(/C=C/c2cccc[n+]2C)cc1,105%
13,COc1ccc(/C(=C2/O[C@@H]([C@H]3COC(C)(C)O3)[C@H]3OC(C)(C)O[C@@H]23)c2cc(OC)c(OC)c(OC)c2)cc1O,-0.369% (active)
14,O=C1CCCC=CC[C@H]2C=C(Cl)C(=O)C2=CC[C@H](CCCCC(F)(F)F)OC(=O)CCCC=CC[C@H]2C=C(Cl)C(=O)C2=CC[C@H](CCCCC(F)(F)F)OC(=O)CCCC=CC[C@H]2C=C(Cl)C(=O)C2=CC[C@H](CCCCC(F)(F)F)O1,27.6% [6.25 µM]
15,O=C1NC(=O)C(=Cc2cn(Cc3cn(Cc4ccc(Cl)cc4Cl)nn3)c3ccccc23)C(=O)N1,73.8%
16,O=C(COc1cccc(/C=C2\Oc3ccc4ccccc4c3C2=O)c1)c1ccc([N+](=O)[O-])cc1,94.8%
17,COc1ccc(Cn2cc3c(c2-c2ccccc2)CCc2cnoc2-3)cc1,4.48% (active)
18,NS(=O)(=O)c1ccc(N2N=C(c3ccccc3)CCC2=O)cc1,64.2%
19,O=C1COCCN1c1ccc(NCc2cn(Cc3ccc(F)cc3)c3ccccc23)cc1,86.9%
20,COc1ccc2[nH]c(O)c(/C=c3/ccc4c(c3)N=C(c3ccc(C(F)(F)F)cc3)N=4)c2c1,94.4%
